# Tested on: VDR:RXRa (NR concentration 270 nM, RXRa partner concentration 90 nM)
# Experiment: PBM binding z-score (relative to random genomic background probes); higher = stronger binding; sequences stand for … in GC…GCGATTGACAGCGTAGAATGAAGG
# Experimental: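 Protein-binding microarray (Agilent 4x180K custom design, double-stranded 60-nt probes: 5' GC cap, 34-nt variable region, 24-nt constant primer region; full probe sequence given). Purified or IVT nuclear receptor:RXRα heterodimers (3:1 NR:RXRα, mostly 270:90 nM) or homodimers were incubated for 1 h in PBS with 2% milk and no ligand, then detected with Alexa488 antibodies. Fluorescence from o1-orientation probes (~5 replicates averaged) was converted to z-scores against 500 random hg19 background probes. Variable regions are seed direct-repeat (DR0–DR5) sites, all their single-nucleotide variants and half-site ablations.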
row,Sequence,PBM binding z-score
1,ACAGACAGGTGAGTGAAGGAAACTCAGCTGGACG,-0.816
2,CGTCAAAGTTCAAGGTAAGGTAACAGAAAGCAGC,3.7
3,CCTAGTTCGTCAAGGTCACACACGCTATAGGTAC,6.46
4,AGAATGAGGTTGTACGTAGATCAGGGAAGAAAGT,0.177
5,CCTACTGGGCCATTCAGAGGCCATTGATCATATG,-0.232
6,TCTTGTCGATCAATAGAGGTTAAGAAAGTGCGCT,1.86
7,GCATATAGGTAATACAAGGTGACAGTCCGATTGT,0.313
8,AGAACGAGTGCACGCTGAGTTGATAGCAGAGTAG,2.1
9,TCTCGGAGGACACGAAGGTCAGAGCATTCCAGAG,2.31
10,CGTCCATGGTCAATGCTAGGTCAGTGAAAGCATT,0.204
11,GATACAGGGTCAGCTAGAAGCCAGAGTATGGAAA,2.11
12,CCTTACTGGTCACTGACAGGTTATAGCATTTGGA,0.592
13,CGAACAAGGTCAGAACAGGACAGTGAAGGATGAT,3
14,GCATATAGGTAATACAAGGTAAAAGTCCGATTGT,0.085
15,ACAGACAGGTGAGTGAAGGTAACTCACCTGGACG,-0.173
16,TCTAGTTGGTCACGGTGGTCACACACGACGGGTA,0.961
17,TCTATCAGGCCAGAGGGTCACTCAAGAGGTACGG,2.03
18,TGAATGAGGTTAAAGATTAGGGAACGTGGCGTCG,1.44
19,ATATGTACGTTACATCCGGGTCATTCAGGCTATG,3.54
20,CGAACTAGGTCACTGACAGGACAGTGAATAGTAA,1.77

row,Sequence,PBM binding z-score
1,TCTGGTAGATCAAAGGTTAAGAAAGCCGAAGCCT,1.48
2,ATGTCTAGGTAAGACTCAGTTCAGTGAAGAACGC,0.683
3,CCTTAAGGGTCACTCCAGGTTATAGCATCGGAGT,5.13
4,CCGACTGGGGCAAAGGTTAGCATACTCAGTACGA,0.691
5,TCATATAGGTAAACAGGTGACAGTCCGTAAGTTA,0.94
6,TAGCCTATGTCAGATCGGGCCAGTATACGCTATA,-0.407
7,CCTCGGAGCACAACAGGAGGTCAGAGCTGCCAGA,1.32
8,GATACAGGGTCAAGGCCCGAGTACGCGTATTGAT,4.28
9,AATAGAGGGTCACTAGGCCAGAGTAGGTACGAAT,2.75
10,GCTATTAGTAGAAAGGGCAACCGAATGATTCTCG,0.11
11,AGTCAAAGTTCACTAGTTAACGTAAGATTCAGCT,3.88
12,CCTACTGGGCCAAAAAGGTCATTGAAGCCGATAA,4.54
13,CAAACTAGGTCCCGAAAGGTCAAAGTCGAATGAC,4.92
14,TCATATAGTTAATACAGGTGAAAGTCGGCATCTA,1.26
15,CCGACTGGGACAGAAAGGTTACCATACCATCCGG,0.351
16,CACGAAAGGTCGTGCTCAGGTGAGTATACCAAAC,3.51
17,CCTCGGAGGAGAACAGGAGGTCAGAGCTGCCAGA,1.29
18,ACTAGGAGGCCAAGTTTGGGTCACTCAAACAAAG,1.08
19,TCTAGTTGGGCAAAGGTCACACACTCGAAATGCG,4.65
20,GCTTATAGGTAATACAAGGTGAAAGTCCGATTGT,0.401

# Reference: the supplement of paper PMC6555819
